IMPase inh: IMPase inhibition in cells | AID 901 | 120,000 tested, under 10 active | inhibition (IP1 accumulation), % at 46.1 µM | CHO-M1 cells, IP1 accumulation, HTRF TR-FRET ratio; active = well fitted curve in the direction sought with a large enough effect in the signal ratio, not every such curve was filed as active; inconclusive = small, poorly fitted or top-dose-only effect, or a change in a side signal; inactive = no such curve, though single readings can be large or run the other way; the % refers to the signal ratio;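 note: cells stimulated with carbachol in lithium chloride buffer; plate controls were DMSO basal wells for no effect and reference inhibitor wells for full effect; higher means more IMPase inhibition seen as more IP1 and lower FRET ratio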
Target sequence (P97697 whole entry, looked up): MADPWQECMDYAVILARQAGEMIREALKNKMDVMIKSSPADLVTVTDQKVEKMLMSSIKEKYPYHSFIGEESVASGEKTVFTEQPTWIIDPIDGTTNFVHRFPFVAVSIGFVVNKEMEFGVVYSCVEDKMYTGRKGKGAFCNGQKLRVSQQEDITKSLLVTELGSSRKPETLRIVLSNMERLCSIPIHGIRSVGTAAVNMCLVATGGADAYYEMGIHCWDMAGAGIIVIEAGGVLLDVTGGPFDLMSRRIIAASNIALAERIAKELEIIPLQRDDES
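In this qHTS, compounds (final up to 46 uM) act on CHO-M1 cells that are then activated through the M1 receptor with carbachol, in pH 7.4 buffer containing 50 mM LiCl, for 30 min. IP1 accumulation is quantified by the IP-One immunoassay.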
NPSR antagonist: antagonists of human neuropeptide S receptor cAMP signaling | Q6W5P4 | CHO-NPSR cells, cAMP TR-FRET, antagonist mode | Potency, µM (doses to about 38.3 µM), inactives show at the highest dose activity change, negative = inhibition, usual class: inhibitors | hit rate 1% among 220,000; note: potency is the fitted concentration of half-maximal effect; % is set by controls: 0 for no effect and ±100 for the full control effect; nearly all actives have a fitted effect of over 50% in size
Target sequence (Q6W5P4 whole entry, looked up): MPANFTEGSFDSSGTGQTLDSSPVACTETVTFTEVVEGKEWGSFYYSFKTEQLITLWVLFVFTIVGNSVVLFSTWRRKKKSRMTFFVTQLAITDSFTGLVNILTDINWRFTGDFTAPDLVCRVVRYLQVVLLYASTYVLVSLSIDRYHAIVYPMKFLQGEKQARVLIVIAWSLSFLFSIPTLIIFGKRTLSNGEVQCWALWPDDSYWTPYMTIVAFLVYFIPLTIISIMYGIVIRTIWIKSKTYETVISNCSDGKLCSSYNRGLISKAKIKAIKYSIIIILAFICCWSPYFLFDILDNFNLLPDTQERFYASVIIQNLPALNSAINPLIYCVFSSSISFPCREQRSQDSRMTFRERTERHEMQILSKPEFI
PNC assembly inh: blocks assembly of the perinucleolar compartment. PC3M PTB-GFP, PNC prevalence imaging, 16 h; hits give low values. activity change (PNC), negative = inhibition, % at 10 µM. hit rate 3.1% among 140,000. AID 2417;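 active = readout at or below -70, meaning at least 70% loss of cells showing the perinucleolar compartment, a nuclear body marking cancer cells; inconclusive = readout between -30 and a set limit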;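 note: plate controls were DMSO wells for no effect and camptothecin positive control wells for full effect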
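Compounds are pinned in duplicate onto adhered PC3M cells stably expressing GFP-tagged PTB and incubated 16 h at 37 C. Cells are then fixed, nuclei stained with Hoechst, and PNC-positive cells counted.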
ALOX12 inhib: inhibitors of human 12-lipoxygenase (ALOX12) | P18054 | Potency, µM (titrated, usually from 57.1 µM), for the others: at the top dose activity change, negative = inhibition, hits mostly inhibitors | hit rate 0.12% among 150,000 | purified 12-hLO, xylenol orange hydroperoxide absorbance | AID 1452; note: potency is the fitted concentration of half-maximal effect; % is set by controls: 0 for no effect and ±100 for the full control effect; nearly all actives have a fitted effect of over 55% in size
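Hydroperoxide output read as Fe(III)-xylenol orange absorbance, 573-to-405 nm ratio, after 30 min reaction with 40 uM arachidonic acid. Enzyme: 150 nM purified human 12hLO, 15 min compound preincubation; 25 mM Hepes pH 7.0, room temperature.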
HTT ATP protect: Huntington cell model cytoprotection by ATP luminescence | PC12 HTT-Q103 induced, cytoprotection, ATP luminescence, 40 h | Potency, µM (series often up to 56.4 µM), for the others: cytoprotection (ATP increase), actives largely listed as activators | hit rate 0.14% among 230,000 | AID 1471; note: potency is the fitted concentration of half-maximal effect; % of control where 0% means no effect; nearly all actives have a fitted effect of over 45% in size
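PC12 cells with ecdysone-inducible HTT exon 1 Q103-GFP, induced with 100 nM tebufenozide and co-treated with library compounds in a dose series (1536-well, 1500 cells/well). Cytoprotection read as ATP content by ATPlite luminescence.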
HTT aggregate: reduces HttQ103-GFP aggregates in PC12 cells. Potency, µM (series often up to 46.1 µM), for the others: at the highest dose activity change, negative = inhibition, actives largely listed as inhibitors. PC12 HttQ103-GFP aggregates, Acumen cytometry, 40 h. hit rate 1.1% among 220,000; note: potency is the fitted concentration of half-maximal effect; % is set by controls: 0 for no effect and ±100 for the full control effect; nearly all actives have a fitted effect of over 60% in size
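PC12 cells with ecdysone-inducible HTT exon1 Q103-GFP, induced by 100 nM tebufenozide, given compounds in a concentration series. GFP aggregates (1–25 um, 6 SD above background) counted in lysates by laser-scanning cytometry, 488 nm excitation.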
An asterisk follows results filed as active; u = inconclusive; x = no result given; [ ] = dose if it differs, or a comment. Shown are actives, neighbours in structure and some others; about 3.3% of the full set was active somewhere. Unless noted, calls come from the whole dose curve; as a rule, active = well fitted curve in the direction sought with a large enough effect; inconclusive = small, poorly fitted or top-dose-only effect, or another doubt; inactive = no such curve, though single readings can be large; an effect the other way counts as inactive or inconclusive.

SMILES	IMPase inh	NPSR antagonist	PNC assembly inh	ALOX12 inhib	HTT ATP protect	HTT aggregate
CC(C)(C)c1nn2cnnc2n(/N=C/c2cccc3ccccc23)c1=O	-2	-15%	2	2%	9%[10 µM]	-23%
CN1C=C/C(=C\c2cc[n+](C)c3ccccc23)c2ccccc21	x	13µM*	x	x	-184%	7.1µM*
O=C(NC1CCCCC1)C(c1cccs1)N(C(=O)c1ccco1)c1ccc2c(c1)OCCO2 (stereo not drawn)	-12	-24%[46.1 µM]	-100*	-2%	2%[10 µM]	8%
COc1ccc(-n2c(=O)c3c4c(sc3n(Cc3cccc(F)c3)c2=O)CN(C(C)=O)CC4)c(OC)c1	x	-9%	x	x	13%	10%
C/C(CC(=O)Nc1ccc(Cl)c(C(F)(F)F)c1)=N\NC(=O)c1cccc(O)c1	x	7%	17	-9%	-11%[10 µM]	-13%
N#Cc1c(Cl)nsc1NC(=O)c1ccccc1	x	-26%	x	x	-108%	4µM*
Nc1cc2nsnc2cc1Br	u	2.5µM*	34	-10%	6%	3%
CCOC(=O)c1ccc(S(=O)(=O)Nc2nc3cc(S(=O)(=O)NC4=NCCCCC4)ccc3s2)cc1	x	8%	x	x	18µM*	-19%
O=[N+]([O-])c1ccc(Oc2cccc3cccnc23)c([N+](=O)[O-])c1	x	-10%	u	-19%	x	22µM*
CCOc1ccccc1NC(=O)CSc1nnc(-c2ccccn2)n1Cc1ccco1	u	-29%[46.1 µM]	-82*	-8%	-6%	u
O=C(Nc1c(C(=O)O)[nH]c2ccccc12)NC1CCCCC1	1	u	-100*	-5%	26%[0.074 µM]	8%
CCCCC1=CC2=C(OC(C)=O)C(=O)C(C)(OC(=O)C3CCCC3)C(=O)C2=CO1 (stereo not drawn)	x	x	x	-22%	-62%	x
Cn1cc(SCC(=O)Nc2nc3ccccc3s2)c2ccccc21	10	-8%[46.1 µM]	-89*	3%	-17%[0.074 µM]	26%
COc1cccc(C(=O)Nc2ccc(NC(=O)C(C)(C)C)cn2)c1	-8	1%[46.1 µM]	-84*	-1%	-93%	-13%
O=C1CCCC/C1=C\Nc1ccc(O)cc1	19	-16%[46.1 µM]	-117*	u	u	7%
C/C(Cl)=C\Cn1c(Nc2ccc(C)cc2)nc2c1c(=O)n(C)c(=O)n2C	2	-21%[46.1 µM]	-95*	-4%	u	-8%
CCOc1ccc(Br)cc1S(=O)(=O)NC(=O)c1ccccc1	x	6%	x	x	-16%[10 µM]	4%[9.22 µM]
CSc1nc2sc3c(c2c(=O)n1C)CCC(C)C3 (stereo not drawn)	-2	-16%[46.1 µM]	13	-4%	-31%	-12%
Cc1c(Cl)c(=O)oc2cc(OCC(=O)NCc3cccs3)ccc12	x	-8%	-108*	-2%	19%[10 µM]	1%
O=c1c2ccccc2nc(SCc2cc([N+](=O)[O-])cc3c2OCOC3)n1-c1ccccc1	x	-5%	-92*	-3%	4%[10 µM]	-6%
COc1cccc(NC(=S)NNC(=O)C(C)n2nc(C)c([N+](=O)[O-])c2C)c1 (stereo not drawn)	8	-12%[46.1 µM]	31	3%	-16%	-8%
O=C(NCc1ccccn1)c1ccc(=O)oc1	-13	-19%[46.1 µM]	-3	-2%	-79%[10 µM]	2.8µM*
Cc1ccc(-n2c(C)cc(C3N=C(N)Nc4nc5ccccc5n43)c2C)c(C)c1 (stereo not drawn)	10	10µM*	14	-1%	-22%[10 µM]	-6%
CC(OC(=O)C1CC1)C(=O)Nc1ccc([N+](=O)[O-])cc1Cl (stereo not drawn)	x	9%	x	x	3.5µM*	-5%
COc1ccc(/C=C/C(=O)NC(=S)Nc2ccc(S(=O)(=O)Nc3ccc(OC)nn3)cc2)cc1	x	-58%	10	-14%	1%[10 µM]	1%
SMILES	IMPase inh	NPSR antagonist	PNC assembly inh	ALOX12 inhib	HTT ATP protect	HTT aggregate
COc1ccc(-n2c(SCC(=O)N3CCOCC3)nnc2C(C)N2CCCCC2)cc1 (stereo not drawn)	x	12%	x	x	6%[10 µM]	-23%[9.22 µM]
COC(=O)c1sc(NC(=O)c2cc(-c3ccccc3)nc3ccccc23)c(C#N)c1C	3	-9%[46.1 µM]	19	-16%	-44%	2.2µM*
CCc1cc(-c2n[nH]c(=S)n2C(C)c2ccccc2)cs1 (stereo not drawn)	0	-8%[46.1 µM]	38	16µM*	-4%	u
CCC(C)C(=O)O[C@H]1C[C@@H](C)C=C2C=C[C@H](C)[C@H](CC[C@@H]3C[C@@H](O)CC(=O)O3)C21 (stereo partly drawn)	u	x	x	-1%	-18%[1.9 µM]	x
C[C@H](NC(=O)N1CCc2nc(COc3ccccc3)c3c(c2C1)CO[C@@H](C)C3)c1ccccc1	x	x	x	0%[11.4 µM]	-1%[10 µM]	x
OC[C@@H](O)C(O[C@@H]1O[C@@H](CO)[C@H](O)[C@H](O)[C@H]1O)[C@H](O)[C@@H](O)CO (stereo partly drawn)	x	x	x	x	13%	9%
Cc1ccccc1OCCCC(=O)Nc1ccccc1C(F)(F)F	1	-12%[46.1 µM]	63	1%	-16%	3%
O=C1c2[nH]nc(-c3ccc(F)cc3)c2C(c2ccccc2F)N1c1ccccc1 (stereo not drawn)	29	x	x	x	x	x
CCOC(=O)c1c(NC(=O)/C=C/c2ccc(Cl)cc2)sc2c1CCC(C)C2 (stereo not drawn)	-10	x	x	x	x	x
Cc1cc(/C=N/n2cnnc2)c(C)n1-c1ccc(OCc2ccccc2F)cc1	13	u	u	-8%	-66%	10µM*
COc1ccc(-c2nnc(SCC(=O)N3CCc4ccccc43)o2)cc1OC	5	x	x	x	x	x
COc1cc(/C=C2\SC(c3ccc(C)cc3)=NC2=O)ccc1O	39	-20%[46.1 µM]	-95*	-11%	2%[10 µM]	4%
O=C(Nc1nc2c(s1)CCCC2)c1cccnc1	5	-20%[46.1 µM]	32	5%	19%	-5%
CN(Cc1ccccc1)Cc1nc2c([nH]1)c(=O)n(C)c(=O)n2C	1	10%[46.1 µM]	-100*	3%	1%[10 µM]	-10%
CCC(C)NC(=S)N1CCN(C(c2ccccc2)c2ccccc2)CC1 (stereo not drawn)	x	-28%	-2	-4%	-8%[10 µM]	2%
O=C(c1ccccc1)N(Cc1cccnc1)C1(C(=O)Nc2ccccc2)CCCCC1	x	-23%	-110*	1%	-10%[10 µM]	7%
CCC(C)NC(=O)c1sc2nc(C)c(C(=O)Nc3ccc(C)cc3C)c(-c3ccc(NC(C)=O)cc3)c2c1N (stereo not drawn)	6	x	x	x	x	x
COC(=O)C1=C(C(=O)OC)[C@@H]2N(C)c3ccc(OC)cc3[C@@]23C[C@@H](C(=O)OC)N(S(=O)(=O)c2ccc(C)cc2)C3=N1	x	x	x	-4%[11.4 µM]	5%[10 µM]	x
CCOC(=O)CCCN	x	x	x	-3%[11.4 µM]	0%[10 µM]	x
Cc1nc2ccccn2c1C(=O)N=Nc1c(O)n(CCC(C)C)c2ccccc12	5	u	u	-5%	14%[10 µM]	35µM*
CCc1cccc(Nc2cc(C)nc3nc(C)nn23)c1	-15	-4%[46.1 µM]	-29	6%	25%[10 µM]	35µM*
CCOC(=O)C1CCCN(c2ccc(NC(=O)c3snc4c(=O)[nH]cnc34)cc2)C1 (stereo not drawn)	-1	16µM*	14	3%	4%	-3%
CC(C)NC(=O)c1sc2nc3c(c(-c4cccs4)c2c1N)CN(C)CC3	u	u	32	-2%	-3%	14%
COc1cc(C2C3CN(C)CC=C3C(C#N)=C(N)C2(C#N)C#N)ccc1OC(C)C (stereo not drawn)	1	-28%[46.1 µM]	u	-4%	2%[10 µM]	-22%
